# A selection: hits, their analogues and other compounds. The true share with any hit is near 7.1%.
# PINK1 modulator: PINK1 expression modulation; hit rate 0.2% among 410,000; AID 624263; PINK1 immunofluorescence, high-content cytometry, 24 h; Potency, µM (titrated, usually from 76.6 µM), for inactives: at the highest dose activation (PINK1 increase), most hits filed as activators; active = well fitted activation curve with a large enough effect; inconclusive = small, poorly fitted or top-dose-only effect; cell line not stated here; also: potency is read from the fitted curve at half-maximal effect; % of control where 0% means no effect; nearly all actives have a fitted effect of over 65% in size
#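 Stable cell line treated 24 h with compounds at 5 concentrations (CCCP controls), then fixed and immunostained for PINK1 plus nuclear and cell stains; PINK1 immunofluorescence quantified by laser-scanning microplate cytometry.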
# MCF10A rereplic: induces DNA re-replication in MCF 10a normal breast cells. MCF 10A DNA re-replication, Hoechst nuclear intensity, 48 h. Potency, µM (highest dose often 46.1 µM), for inactives: at the highest dose activity, positive = re-replication, actives largely listed as activators. hit rate 2.9% among 350,000; also: potency is read from the fitted curve at half-maximal effect; % of control where 0% means no effect; nearly all actives have a fitted effect of over 50% in size
# S2 tox: viability counter-screen for ATXN expression inhibitors. S2 cells (HEK-293 line with an ATXN2-luciferase reporter) viability, CellTiter-Fluor protease fluorescence, 24 h. Potency, µM (highest dose often 56.7 µM), most hits filed as cytotoxic. hit rate 0.49% among 400,000. AID 651635; also: potency is read from the fitted curve at half-maximal effect; nearly all actives have a fitted effect of over 40% in size
# IL1B secr inh: blocks inflammasome-driven IL-1 beta release; AID 743279; activity change, % at 57.5 µM; hit rate 4.7% among 360,000; THP-1 LPS/ATP IL-1B secretion, AlphaLISA, 16 h; stronger effect = lower value; in the data active = activity change below about -50%; inconclusive = mostly about -30% to -49%; also: % is scaled to controls: 0 for no effect and ±100 for the full control effect
#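 Secreted IL-1B measured by AlphaLISA bead assay after 16 h compound exposure of THP-1 cells; compounds (final up to 57.5 uM) added 1 h before LPS (250 ng/mL) and ATP (1.25 mM) stimulation; lower signal means less secretion.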
# SW480 rereplic: induces DNA re-replication in SW480 colon adenocarcinoma cells | SW480 DNA re-replication, Hoechst DNA content imaging, 48 h | Potency, µM (top dose mostly 46.1 µM), without a hit: top-dose re-replication activation, most hits filed as activators | hit rate 1.8% among 340,000 | AID 624297; also: potency is read from the fitted curve at half-maximal effect; % of control where 0% means no effect; nearly all actives have a fitted effect of over 55% in size
#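 Per well, 250 cells were exposed to pinned compound for 48 hr. Nuclear DNA was visualised with Hoechst (40 min, 37 C) and total object intensity recorded by fluorescence scanning.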
# ATXN2 expr inh: reduces ATXN2 reporter expression in HEK-293 cells. HEK-293 ATXN2-luciferase reporter, luminescence, 24 h. Potency, µM (series often up to 57 µM), without a hit: top-dose activity change, negative = inhibition, most hits filed as inhibitors. hit rate 0.72% among 360,000; also: potency is read from the fitted curve at half-maximal effect; % is scaled to controls: 0 for no effect and ±100 for the full control effect; nearly all actives have a fitted effect of over 55% in size
#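 ATXN2-luciferase reporter cells (luciferase flanked by upstream and downstream ATXN2 gene portions) were treated 24 h at 37 °C with compounds at up to 57 uM. SteadyGlo luminescence gave expression; GF-AFC fluorescence gave viability.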
# * = called active by the depositor; i = inactive; ? = inconclusive; . = no result shown; [ ] = another dose, or the depositor's remark. Unless noted, calls follow the shape of the dose curve; as a rule, active = well fitted curve in the direction sought with a large enough effect; inconclusive = small, poorly fitted or top-dose-only effect, or another doubt; inactive = no such curve, though single readings can be large; an effect the other way counts as inactive or inconclusive.
SMILES,PINK1 modulator,MCF10A rereplic,S2 tox,IL1B secr inh,SW480 rereplic,ATXN2 expr inh
COc1cc2sc3ccc(C#CC4(O)CCCCC4)cc3c(=O)c2cc1OC,1%,9.2µM*,i,0,?,12%
CC1=NN(c2nc(-c3ccc(C)cc3)cs2)C(=O)C1N=Nc1ccccc1O (centres undefined),3%,?,i,241,0.73µM*,?
Cc1ccc(CN2CCC(CNC(=O)c3cc4ccc5cccnc5c4[nH]3)CC2)cc1,10%,.,.,.,.,.
Cc1ccc(NC(=O)Nc2nnc(SCC(=O)N(C(C)C)C(C)C)s2)cc1,1%,.,.,.,.,.
CCOC(=O)c1ccc2c(c1)n(CCO)c(C)[n+]2CC,0%,-5%,i,5,-4%,-1%
COc1cc(CN2CCCC(CO)(Cc3ccccc3C)C2)cc2c1OCO2 (centres undefined),7%,16%,i,-63*,-12%,-9%[11.3 µM]
COc1ccc(S(=O)(=O)N(C(=O)c2ccco2)c2cc3sc(=O)oc3c3ccccc23)cc1,0%,18µM*,?,-100*,?,?
CCOC(=O)C1(CCc2ccccc2)CCN(Cc2c(O)cccc2OC)CC1,19%,?,i,-92*,17%,-30%
Cc1ccc(-c2noc(CNC(=O)c3ccc(Br)o3)n2)cc1,3%,.,.,.,.,.
CCOc1ccc(NC(=O)C2CCN(S(C)(=O)=O)CC2)cc1,3%,0.92µM*,i,0,?,197%
CCN(CC)C(=O)c1ccccc1NC(=O)c1cccc(S(=O)(=O)N2CCC(C)CC2)c1,1%,.,?,.,.,3%
O=C(CSc1nccn1-c1cccc(Cl)c1)Nc1cccc2ccccc12,0%,.,.,.,.,.
CNc1nc(Nc2ccc(C(C)=O)cc2)nc(OC(C(F)(F)F)C(F)(F)F)n1,12%,?,i,-58*,-2%,-3%
CC(C)(C)c1cc(C(=O)NN)n(Cc2ccc(F)cc2)n1,-1%,17%,.,44,?,.
CCCn1c(NC(=O)c2ccc([N+](=O)[O-])o2)nc2ccccc21,1%,?,i,-20,21µM*,-35%
c1ccc(Nc2c(-c3ccco3)nc3ccccn23)cc1,6%,1%,i,?,1%,3%
Cc1cc(-c2nc(-c3ccc(C(C)(C)C)cc3)no2)no1,2%,0%,i,-25,?,.
O=C(Oc1cccccc1=O)c1ccccc1,1%,?,?,-3,18µM*,.
O=C(O)c1ccc(N=N/C(=N\Nc2ccc(C(=O)O)cc2)c2ccccc2)cc1,1%,-31%,13µM*,-4,-1%,1%
NC1=NC2(CCC(c3ccccc3)CC2)n2c(nc3ccccc32)N1 (centres undefined),1%,?,i,-54*,?,-1%
O=C(COc1ccccc1)NCC(c1ccco1)N1CCN(c2ccc(F)cc2)CC1 (centres undefined),4%,-1%,i,-54*,?,-26%
Cc1ccccc1NC(=O)CSc1nnc(COc2ccc(Cl)cc2)o1,1%,.,i,.,.,10%
COc1cc2c(cc1OC)CN(C(=O)CSC1=NCCS1)CC2,2%,.,?,-3,.,.
O=C(CCOc1ccccc1)Nc1ccnn1C1CCN(CCc2ccccc2)CC1,1%,5%,i,-52*,1%,-7%
Cc1cc(=O)oc2cc(OCC(=O)OCC(=O)N3CCC(C)CC3)ccc12,-2%,-42%,i,-60*,?,-19%
SMILES,PINK1 modulator,MCF10A rereplic,S2 tox,IL1B secr inh,SW480 rereplic,ATXN2 expr inh
COCc1c(C(=O)NCC2CCCN(C)C2)cnn1-c1ncc2c(n1)-c1ccccc1CCC2 (centres undefined),0%,.,i,.,.,.
O=C(c1ccc(Cl)c(Cl)c1)N1CCC(=O)N(C(COCc2cccc(C(F)(F)F)c2)Cc2ccccc2)CC1 (centres undefined),0%,?,?,-86*,18µM*,?
CCN1CCN(c2ccc(S(=O)(=O)N3CCCCC3)cc2NC(=O)c2ccc(OC(F)F)cc2)CC1,8%,6%,i,-76*,-4%,-13%
O=C(O)C(O)Cc1ccc(O)c(O)c1 (centres undefined),.,.,.,.,.,-12%
CCc1cc(SC#N)cc(C)c1N,3%,?,i,-93*,-1%,.
O=c1[nH]cnc2sc(-c3ccccc3)cc12,-3%[38.3 µM],2%,i,-1,-16%,38%
CCCC[C@@H]1Cc2[nH][nH]c(=O)c2[C@@H](c2ccc(Cl)cc2)O1,3%,.,?,3,.,6%
Oc1c(C(c2ccc(Cl)cc2)N2CCC3(CC2)OCCO3)sc2nc(-c3ccco3)nn12 (centres undefined),3%,.,i,.,.,-3%
CCOC(=O)c1sc(SCC(=O)Nc2ccc(N(C)C)cc2)nc1N,14%[38.3 µM],-2%,i,-67*,7%,-18%
CC1CC(C)CN(C(=O)C(C)N2CCN(S(=O)(=O)c3ccc(Br)s3)CC2)C1 (centres undefined),1%,?,i,-59*,1%,-18%
O=C(COc1ccccc1)Nc1ccc(N2CCN(C(=O)c3ccco3)CC2)cc1,0%,13%,i,-3,-6%,-25%
COc1ccc(C(=O)Nc2nc3ccc(OC)cc3s2)cc1,4%,?,?,0,?,?
O=C(CNc1ccc2c(c1)OCO2)N/N=C\c1cn(Cc2ccc(F)cc2)c2ccccc12,.,21µM*,.,.,-2%,.
O=C(Nc1ccc(Cl)cc1)C1Cc2c(-c3ccc(Cl)cc3)ccnc2O1 (centres undefined),?,.,i,-11,.,?
COc1ccc(CCNC(=O)CSc2nc(-c3ccc(F)cc3)cc(C(F)(F)F)n2)cc1OC,1%,.,i,.,.,-3%
CCc1cc(SC#N)cc(C)c1NC(=O)CCl,1%,16µM*,?,-101*,23µM*,?
